# Screening results deposited in PubChem by several laboratories.
# Most compounds without a hit are left out; they make up all but 2.9% or so of the library.
# Shn3 3UTR inh: reduces Shn3 3'UTR luciferase signal in osteoblasts; Clone20 osteoblast Shn3 3'UTR firefly luciferase, 24 h; inhibition, % at 12.5 µM; hit rate 0.52% among 360,000; AID 588674;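 active = mean inhibition of at least 75% with every replicate also reaching 75%; inconclusive = mean inhibition at least 75% but some replicate below; inactive = mean inhibition below 75%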;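 also: 0% = median of neutral control wells and 100% = pilot-screen positive control compound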
# Peg3 prom inh: inhibitors of Peg3 promoter | HeLa PEG-Prom luciferase reporter, luminescence, overnight | inhibition, % at 20 µM | hit rate 1.7% among 360,000;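 active = inhibition of at least 50% at 20 µM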
# HIF-2a inh: HIF-2a inhibition; hit rate 0.72% among 360,000; inhibition, % at 18.8 µM; 786-0 RCC cells HIF-2a reporter, luciferase luminescence, overnight; AID 624352;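 active = inhibition of the luminescence signal of 40% or more relative to plate controls, in a single-dose primary screen at 18.75 µM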
# KKLEB tox: counter-screen for CF NF-kB inhibitors: cytotoxicity. KKLEB CF airway cells viability, ATPlite luminescence, overnight; hits give low values; cells stimulated with P. aeruginosa culture filtrate. activity change (cytotoxicity), % at 5 µM. hit rate 0.36% among 360,000;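 active = corrected activity change at or below -50% at 5 µM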
# CF NFkB inh: blocks PAF-induced NF-kB reporter in cystic fibrosis cells; KKLEB NF-kB-GFP reporter, GFP fluorescence overnight; inhibition, % at 5 µM; hit rate 0.86% among 360,000; AID 588850;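 active = at least 50% inhibition at 5 µM, scaled per plate between neutral and stimulator controls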;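 also: PAF is a Pseudomonas aeruginosa culture filtrate used as stimulus; plate controls were PAF-stimulated DMSO wells for no effect and unstimulated DMSO wells for full effect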
# LMP1 NFkB inh: inhibitors of Epstein-Barr LMP1-induced NF-kappaB reporter; AID 504558; LMP1-induced NF-kappaB luciferase reporter cells, luminescence; hit rate 0.69% among 350,000; inhibition, % at 12.5 µM; in the data active = inhibition above about 41%; inconclusive = no clear call, values can overlap the other calls;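 also: 0% = neutral control wells and 100% = reference inhibitor control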
# * marks the source's active call; other numbers are inactive results; ? = inconclusive; . = not tested or not shown.
SMILES,Shn3 3UTR inh,Peg3 prom inh,HIF-2a inh,KKLEB tox,CF NFkB inh,LMP1 NFkB inh
CCOCCCNS(=O)(=O)c1ccc(NC(=O)N2c3ccccc3Sc3ccccc32)cc1,21.2,29.0,-9.3,7.0,9.8,-2.1
c1ccc(COc2ccccc2CNC23CC4CC(CC(C4)C2)C3)cc1,-7.7,74.6*,13.0,-11.9,19.2,5.2
O=C(Nc1cccnc1)c1ccc(N2CCOCC2)c([N+](=O)[O-])c1,-14.6,-21.5,-14.8,8.2,-5.1,-3.1
CC(C)(C)C(=O)N1CCN(c2ccnc3cc(Cl)ccc23)CC1,20.3,23.6,29.3,-4.3,15.8,7.7
CCC(C)N1C(=O)CCC1C(=O)N1CCN(c2ccc(F)cc2)CC1 (centres undefined),-2.5,-4.0,0.1,-10.0,11.7,63.9*
CC(=O)Nc1cc2ccccc2oc1=O,17.3,1.4,-7.3,-2.0,7.8,-52.6
CC1=CC(C)(C)N2C(=O)C(=O)c3cc(OC(=O)c4ccco4)cc1c32,16.7,0.3,22.1,-14.7,63.9*,-4.4
CC(CCc1ccccc1)NC(=O)c1cccs1 (centres undefined),6.2,-3.2,-14.2,-19.2,-9.1,5.4
C=CCNc1nc(NCc2ccc(NC(C)=O)cc2)c2sc(-c3ccccc3)cc2n1,-9.3,-116.0,-62.7,-60.5*,-6.6,.
CCOc1cc(CNCc2ccccc2)ccc1OCc1ccc(Cl)cc1,92.4*,48.8,-0.9,-8.3,-7.7,15.2
Cc1ccc(S(=O)(=O)N2[C@@H](c3cccc(Cl)c3)C(C(=O)O)=CC[C@H]2c2ccc(C(C)C)cc2)cc1,-9.8,15.2,3.5,24.4,36.0,-0.2
CSc1nnc(NC(=O)c2nc(S(=O)(=O)Cc3ccccc3)ncc2Cl)s1,96.4*,105.0*,2.7,-82.0*,91.4*,8.1
CCCCOc1ccc(OCCNC(=O)c2ccco2)cc1,-3.0,-73.8,-83.1,-0.6,-2.2,-4.4
Cc1ccc(-n2c(C)cc(C(=O)COc3cccnc3[N+](=O)[O-])c2C)cc1,43.0,36.1,58.6*,-21.6,-1.7,15.4
COc1ccc(S(=O)(=O)Nc2ccc(S(=O)(=O)Nc3nccs3)cc2)cc1,12.5,-8.3,-5.1,-0.4,11.6,2.4
O=C1/C(=C/c2ccccc2O)SC(=S)N1Cc1cccnc1,-46.5,108.5*,6.6,0.4,51.1*,23.9
COc1ccc2nc(C)cc(SCC(=O)N/N=C/c3ccccc3)c2c1,-1.7,18.5,4.2,-3.3,25.3,6.0
Cc1ccc(C2=NOC(=O)/C2=C\C=C\c2ccccc2)cc1,94.7*,106.0*,23.9,-61.1*,91.6*,13.0
CN1CCN(CCCNC(=O)c2ccc3c(c2)N(Cc2ccc(F)cc2)CCS3)CC1,-20.8,34.3,6.7,0.2,16.7,67.4*
O=[N+]([O-])c1ccc(N2CCN(Cc3ccccc3)CC2)c2c1no[n+]2[O-],77.4,95.0*,23.5,-60.9*,42.3,-43.1
Cc1ccc(NC(=O)c2cc(N3C(=O)C=CC3=O)ccc2Cl)cc1C,3.9,79.8*,29.2,3.7,21.1,-4.5
O=C(NN1C(=O)C2C3C=CC(C4CC34)C2C1=O)c1cccc(Cl)c1 (centres undefined),6.2,-2.5,0.9,-7.2,21.3,71.3*
CCC(C)(C)NC(=O)C(c1ccc(C)cc1)N(CC1CCCO1)C(=O)CCC(=O)Nc1ccccn1 (centres undefined),0.6,6.6,7.4,0.2,7.3,2.1
CNc1ccc(Br)cc(C(=O)/C=C/c2ccc(Cl)cc2Cl)c1=O,-6.0,62.3*,-1.8,-3.3,10.5,17.5
O=C1NC[C@H](c2ccccc2)N(CCC23CC4CC(CC(C4)C2)C3)C1=O,2.7,7.6,25.1,-6.2,15.1,9.6
SMILES,Shn3 3UTR inh,Peg3 prom inh,HIF-2a inh,KKLEB tox,CF NFkB inh,LMP1 NFkB inh
O=C(NCC1CCCO1)c1cc2c([nH]c3ccccc32)c(-c2cccc(Cl)c2)n1 (centres undefined),52.1,52.6*,-22.1,1.0,-10.8,-6.1
CCOc1ccccc1N1CCN(C(=O)c2cccs2)CC1,-13.0,21.1,11.0,8.1,-2.5,-1.4
O=C(CNC(=O)c1cccc(F)c1)N/N=C/c1cc(Br)ccc1OC(=O)/C=C/c1ccco1,86.9*,31.0,-11.2,-1.1,8.1,12.6
CC1=NN(c2nc(-c3ccc(C)cc3)cs2)C(=O)C1N=Nc1ccc2ccccc2c1 (centres undefined),-0.9,-14.0,-25.0,-3.2,-1.8,-11.9
CC(=O)c1cccc(NC(=O)C(Sc2ncnc3ccccc23)c2ccccc2)c1 (centres undefined),-17.3,-47.8,-13.2,-12.2,6.2,0.5
NC(=O)CC(NC(=O)c1ccccc1)c1ccc(N2CCC(Cc3ccccc3)CC2)c([N+](=O)[O-])c1 (centres undefined),91.4*,3.2,12.7,-6.5,14.8,17.7
COc1cc(C(=O)NC2CCN(C)CC2)ccc1Nc1ncc2c(n1)N(C1CCCCC1)CCC(=O)N2C,51.6,90.7*,-36.8,-26.2,-101.4,7.3
O=C(N/N=C/c1cc(Br)ccc1O)c1ccncc1,80.6,31.1,-0.7,-9.9,20.8,-1.9
O=c1[nH]c(=O)n(Cc2ccccc2)c2nc(-c3ccc(Oc4ccc(F)cc4)c([N+](=O)[O-])c3)n(CCO)c12,3.3,63.1*,20.5,-2.9,-22.2,-2.1
COC(=O)C[C@H]1C=C[C@H](NC(=O)Nc2ccccc2)[C@@H](CO)O1,.,.,0.1,.,.,.
O=S(=O)(N/N=C\c1c(F)cccc1Cl)c1ccc(Cl)cc1,-9.0,3.5,19.6,11.5,-13.8,-0.7
Cc1ccc(C(=O)CN(CCC(=O)O)S(=O)(=O)c2ccc([N+](=O)[O-])cc2)cc1,59.8,-4.2,8.5,10.8,-8.7,1.3
COCCNc1nc(NCC2CCCCC2)c2sc(-c3ccccc3)cc2n1,24.5,47.3,5.0,-13.0,28.5,.
O=C(CCCN1C(=O)/C(=C/c2ccc3c(c2)OCO3)SC1=S)Nc1ccc(C(=O)O)cc1,22.3,18.6,68.8*,2.9,11.0,10.2
Cc1ccccc1Cn1c(=N)n(CC(O)c2ccco2)c2ccccc21 (centres undefined),0.7,3.9,6.8,-11.6,7.0,6.0
